An excerpt weighted towards active compounds, which were near 3.3% of everything screened.
GRIN3A LBD mod – NR3A (human) ligand-binding domain modulation. NR3A LBD differential scanning fluorimetry, Tm shift; 0% = protein alone, 100% = glycine-bound protein. Tm shift relative to glycine control, % at 25 µM. 2.5% of 340,000 active. AID 1259313;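 active = melting temperature shift of at least 10% of the positive control shift, at one fixed dose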
SUMO HTRF inh – blocks human SUMOylation mediated by UBC9. inhibition, % at 35 µM. HTRF SUMOylation assay, SAE1/SAE2 + UBC9, in vitro. AID 2006. 0.36% of 290,000 active. P63279; in the data active = inhibition above about 50%, passing the limit was not always enough
HGIII-sPLA2 inh – Blocks human group III sPLA2 activity. inhibition, % at 12.2 µM. QFRET BODIPY PC-A2 liposome hydrolysis, fluorescence. 0.56% of 370,000 active. AID 743126. Q9NZ20;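 active = inhibition above mean plus 3 SD of compounds lying within the high and low control bounds, cut at about 19% in these data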;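 note: 0% = median of test compound wells and 100% = no enzyme DMSO wells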
Target sequence (Q9NZ20 whole entry, looked up): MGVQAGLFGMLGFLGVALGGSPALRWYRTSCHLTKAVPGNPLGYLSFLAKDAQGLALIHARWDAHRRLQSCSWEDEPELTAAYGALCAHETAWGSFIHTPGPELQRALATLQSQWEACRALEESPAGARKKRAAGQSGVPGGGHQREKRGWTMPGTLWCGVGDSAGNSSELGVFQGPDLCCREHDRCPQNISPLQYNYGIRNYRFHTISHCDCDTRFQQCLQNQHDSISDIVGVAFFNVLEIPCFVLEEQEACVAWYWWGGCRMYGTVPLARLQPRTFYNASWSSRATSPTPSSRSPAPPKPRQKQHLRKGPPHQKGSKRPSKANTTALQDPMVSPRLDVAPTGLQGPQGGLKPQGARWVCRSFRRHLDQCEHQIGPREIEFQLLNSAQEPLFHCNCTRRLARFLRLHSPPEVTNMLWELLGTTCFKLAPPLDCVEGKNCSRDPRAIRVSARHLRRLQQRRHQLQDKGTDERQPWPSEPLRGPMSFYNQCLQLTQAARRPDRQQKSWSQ
UBC13 polyUb – human UBC13 polyubiquitination inhibition; UBC13 polyubiquitin chain formation, TR-FRET; inhibition, % at 20 µM; 0.47% of 330,000 active; AID 485273; in the data active = inhibition above about 45%, passing the limit was not always enough
Active calls of the source: *; i = inactive; . = no result shown.

SMILES | GRIN3A LBD mod | SUMO HTRF inh | HGIII-sPLA2 inh | UBC13 polyUb
Cc1cc(N/N=C/c2ccc(O)cc2O)nc(-c2ccccc2O)n1 | 35* | -12 | . | .
Cn1c(=O)c(NCCO)c2c3c(cccc31)C(=O)c1ccccc1-2 | -386 | 55* | -438 | i
Cc1c(C(=O)Nc2ccc(Nc3ccccc3)cc2)cccc1[N+](=O)[O-] | 9 | -3 | -2 | 4
COc1cc(/C=N/NC(=O)COc2ccc(Cl)cc2)ccc1OS(=O)(=O)c1ccc(C)cc1 | 12* | 3 | -5 | 34
Oc1ccc(C=Nc2cccc3ncccc23)c(O)c1 | -5 | 92 | -7 | -43
COc1cccc(C2C(C(=O)Nc3ccccc3)=C(C)N=c3s/c(=C/c4ccc(OCC(=O)O)cc4)c(=O)n32)c1 (configuration not stated) | -7 | 16 | -33 | -9
Cc1c(O)ccc2c(CC(=O)N[C@@H](Cc3ccc(O)cc3)C(=O)O)cc(=O)oc12 | -1 | 53* | -3 | 17
COC(=O)[C@]12C[C@H](CC(=O)N3CCN(C(=O)c4ccco4)CC3)C(=O)N(Cc3cccc4ccccc34)C1=C[C@H](C1CCCC1)O[C@@H]2C | . | . | -11 | .
Cc1cc(C)cc(OC[C@@H](O)CN2CCC(C(O)(c3ccccc3)c3ccccc3)CC2)c1 | . | . | -20 | .
COC(=O)c1cc(-c2ccc3ccccc3c2)c(=O)n2c1CCC2 | . | . | -9 | .
O=S(=O)(NCCc1csc(-c2cccnc2)n1)c1cccs1 | 13* | -9 | 5 | 0
Cc1ccc(C(=O)NCCSC2CCCCC2)cc1S(=O)(=O)Nc1ccccc1 | 16* | 6 | -33 | 2
CC(C)COc1ccc(-c2nn(-c3ccccc3)cc2CO)cc1 | 7 | -20 | -27 | 6
CCOc1ccc(-c2n[nH]c(C)c2Oc2ccc(OC)cc2)c(O)c1 | 12* | -4 | -36 | 12
Cc1ccc(Oc2cc(NC(=O)CCCn3nc([N+](=O)[O-])c(Cl)c3C)cc([N+](=O)[O-])c2)cc1 | 10 | -9 | 14 | 6
COc1ccccc1NC(=O)Nc1nc2ccc(S(N)(=O)=O)cc2s1 | 20* | -6 | -25 | 13
CC(C)C[C@@H](CN1CCCC1CN1C(=S)NC[C@@H]1Cc1ccc(O)cc1)N1C[C@H](Cc2ccc(O)cc2)N(CC2CCCCCC2)C1=S (some centres not stated) | 36* | . | -23 | .
O=C(COC(=O)c1c2c(nc3ccccc13)CCCC2)Nc1ccc2c(c1)OCO2 | -1 | -2 | -9 | -12
COCCCNC(=O)C[C@H]1C[C@@]2(C(=O)OC)C(=C[C@H](COCc3ccccc3)O[C@@H]2C)N(CCc2ccc(OC)c(OC)c2)C1=O | . | . | 3 | .
O=C(/C=C/c1ccc(Cl)cc1)NC(=S)Nc1ccc(C(=O)O)cc1 | -9 | 25 | 2 | -31
Cc1cccc(N=NC(=S)NNc2cccc(C)c2)c1 | -6 | . | 27* | .
COc1ccc(-n2c(-c3ccco3)n[nH]c2=S)cc1 | 5 | -5 | 5 | 13
O=S1(=O)c2ccc(N3CC[C@@H](O)C3)cc2O[C@@H]2CCN1C2 | . | . | 7 | .
Cc1ccc(O)c(-c2cc(C(=O)Nc3ccc(S(=O)(=O)Nc4nc(C)cc(C)n4)cc3)[nH]n2)c1 | 30* | 7 | -55 | -2
O=C(NC(=S)N1CCCC1)c1cccc([N+](=O)[O-])c1 | -5 | 2 | 1 | 0
SMILES | GRIN3A LBD mod | SUMO HTRF inh | HGIII-sPLA2 inh | UBC13 polyUb
N#C/C(=C\c1ccc(Cl)cc1)c1nc(-c2ccco2)cs1 | -5 | 32 | 6 | -9
O=C(Nc1cccc(-c2nc3ccccc3[nH]2)c1)c1cccc(NC(=O)c2ccco2)c1 | 20* | 40 | -5 | 6
CCOC(=O)c1sc(NC(=O)CSc2n[nH]c(-c3ccc(Cl)cc3Cl)n2)c(C#N)c1C | 33* | -48 | -9 | -19
O=C(/C=C/c1ccccc1)Nc1cccc(C(=O)NCCCCc2ccccc2)c1 | 27* | . | -32 | .
COC(=O)C[C@@H]1CC[C@@H]2[C@@H](COc3ccc(NC(=O)Nc4cccc(Cl)c4)cc3C(=O)N2C)O1 | . | . | -22 | .
CC12CCC(C(=O)NCc3ccccc3)(OC1=O)C2(C)C (configuration not stated) | 1 | -3 | 1 | -10
CCNc1nc(NCc2ccccc2)nc(SCC(=O)Nc2ccccc2)n1 | -17 | -19 | -15 | 3
COc1ccc(C2Nc3ccccc3C(=O)N2c2ccccc2)cc1CSc1ccccn1 (configuration not stated) | 18* | 8 | 4 | 16
COc1ccc(S[C@]2(C(=O)N(C)C)CC(=O)N(C(=O)Nc3ccc(C)c(Cl)c3)[C@@H]2c2ccc(OC)cc2)cc1 | . | . | 0 | .
CCCCN(C)CCNC(=O)C(=O)c1c(C)[nH]c2ccccc12 | 1 | 4 | 2 | 24
COc1ccc(C2(c3ccc(OC)cc3)NC(=O)N(CC(=O)NCC(C)c3ccccc3)C2=O)cc1 (configuration not stated) | 25* | . | -26 | 4
Cc1c(N(C)C(=O)C23CC4CC(CC(C4)C2)C3)c(=O)n(-c2ccccc2)n1C | 11* | -5 | 8 | -5
COc1cccc2cc(C(=O)CC3(O)C(=O)N(Cc4ccccc4)c4ccccc43)c(=O)oc12 (configuration not stated) | 15* | -31 | 3 | -1
NC(=O)Nc1ccc(C(=O)OCC(=O)Nc2sccc2C(N)=O)cc1 | 32* | . | -9 | 12
COC(=O)[C@]12C[C@H](CC(=O)NCc3ccccc3)C(=O)N(Cc3ccc(Cl)cc3Cl)C1=C[C@H](COCc1ccccc1)O[C@@H]2C | . | . | -15 | .
O=C(CSc1ccc(Cl)cc1)Nc1cccc(-c2nc3ccccc3[nH]2)c1 | 32* | 27 | 7 | -6
C=CCN1C/C(=C/c2ccccc2)N2C(=O)CC(c3ccccc3)N=C12 (configuration not stated) | . | . | 5 | .
COc1ccc(-c2c(C(=O)c3ccccc3)[nH]c(N)c2C(=O)c2c[nH]c3ccccc23)cc1OC | . | . | 4 | .
Cc1ccc([N+](=O)[O-])cc1NC(=O)c1c(-c2ccccc2)noc1C | 13* | 10 | -8 | 4
O=C(CSc1nc(-c2ccc(Cl)cc2)cs1)Nc1cccc([N+](=O)[O-])c1 | 27* | -18 | -17 | 3
Cc1ccc(C(=O)Nc2cccc([N+](=O)[O-])c2)cc1S(=O)(=O)Nc1cccc(C(=O)O)c1 | 8 | 5 | -18 | -5
O=C(C1CCCN1S(=O)(=O)c1ccc([N+](=O)[O-])cc1)N1CCc2ccccc2C1 (configuration not stated) | . | . | -2 | .
O=C(NCc1ccco1)c1cnn2c(C(F)(F)F)cc(-c3ccccc3)nc12 | -4 | 5 | -3 | 2
N[C@H](C(=O)N[C@@H](Cc1ccccc1)C(=O)N1CCC2CCN(S(=O)(=O)c3ccccc3)CC21)c1ccccc1 (some centres not stated) | . | . | 15 | .
COc1ccc(C(O)(CCC(C)C)C(CN2CCOCC2)c2ccc(Cl)cc2)cc1 (configuration not stated) | 16* | -11 | -10 | 7
SMILES | GRIN3A LBD mod | SUMO HTRF inh | HGIII-sPLA2 inh | UBC13 polyUb
Cc1ccc(NC(=S)Nc2ccc(OC(F)F)c(Cl)c2)cc1F | 32* | -2 | 8 | 8
O=C(O)CN1C(=O)C2(OCCCO2)c2ccccc21 | 2 | -15 | -4 | 16
CCN1CCN(C(=O)/C=C/c2ccc(C(C)C)cc2)CC1 | -3 | . | 9 | 5
COc1cnc(-c2ccccn2)nc1Oc1ccccc1 | 0 | 20 | 11 | -11
COc1ccc2nc(Nc3ccccc3)sc2c1 | 30* | -12 | -18 | -2
O=C(Nc1ccc(-c2nc3ccccc3o2)cc1)c1ccc(N2CCOCC2)c([N+](=O)[O-])c1 | 14* | -5 | -1 | -29
CCOC(=O)Nc1ccc2nc(N3CCCCCC3)sc2c1 | 21* | 15 | 8 | 8
COc1cc([N+](=O)[O-])c2ncsc2c1 | -2 | 0 | 1 | 4
C(=N\Nc1nc2ccccc2s1)/c1cccs1 | -2 | 20 | -10 | -6
